Source: PubChem (several laboratories)
Sampled rows, rich in hits. Any-hit rate of the full collection: about 4.6%.
NR3A LBD binder: modulates the human NR3A ligand-binding domain. actives 2.5% (n = 340,000). Tm shift relative to glycine control, % at 25 µM. AID 1259313. NR3A LBD differential scanning fluorimetry, Tm shift; 0% = protein alone, 100% = glycine-bound protein;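 active means melting temperature shift of at least 10% of the positive control shift, at one fixed dose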
ADAM17 inh: ADAM17 inhibition, QFRET primary screen; P78536; actives 0.83% (n = 370,000); inhibition, % at 6.95 µM; AID 720648; recombinant ADAM17, EDANS/DABCYL FRET peptide cleavage;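 active means inhibition above the mean of compounds lying between control limits plus 3 SD, set per campaign, cut at about 8.5% in these data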
ADAM10 inh: ADAM10 inhibition, QFRET primary screen; O14672; recombinant ADAM10, EDANS/DABCYL FRET peptide cleavage, 3 h; inhibition, % at 7 µM; actives 0.62% (n = 370,000); AID 720582;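 active means inhibition above a per-campaign cutoff equal to the mean of compounds falling between control-based bounds plus 3 SD, cut at about 20% in these data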
KLK7 zymogen act: activators of human kallikrein-7 zymogen | actives 0.9% (n = 370,000) | activation, % at 7 µM | purified proKLK7, EDANS-DABCYL substrate fluorescence; 100% is mature enzyme control, 0% vehicle | AID 652039;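 active means activation above the mean of all tested compounds plus 3 SD, computed per campaign excluding outliers beyond control limits, cut at about 13% in these data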
FAS-TE inh: blocks the thioesterase domain of human fatty acid synthase; recombinant FAS-TE, OMFH fluorogenic substrate, fluorescence endpoint; inhibition, % at 15 µM; actives 0.67% (n = 360,000); AID 602261;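 active means compounds whose normalised, plate-corrected inhibition of enzyme fluorescence in the single-dose primary screen is 50% or more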
KLK7 act conf: confirmation of human kallikrein-7 zymogen activators; shares compounds with KLK7 zymogen act; purified proKLK7, EDANS-DABCYL substrate fluorescence; scaled: vehicle 0, mature enzyme 100; activation, % at 7 µM; actives 68% (n = 3,200); AID 686949;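 active means activation, as change over the incubation, above the mean of all tested compounds plus 3 SD, cut at about 13% in these data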
EDANS interfere: optically interferes with EDANS-DABCYL signal, flagging KLK7 hits; AID 686952; actives 80% (n = 3,200); activation, % at 7 µM; shares compounds with KLK7 zymogen act; EDANS-DABCYL substrate fluorescence interference, no enzyme, 4 h; solvent 0%, active enzyme control 100%;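 active means activation above the all-compound mean plus 3 SD, ignoring values outside control-based bounds, cut at about 4.8% in these data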;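 further: value is the 4 h activation minus the activation read at time zero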
Numbers stand for hits.

Results for O=c1ccc2cc(O)c(O)cc2o1 ?
NR3A LBD binder: inactive; ADAM17 inh: inactive; ADAM10 inh: inactive; KLK7 zymogen act: inactive; FAS-TE inh: inactive

Results for Cc1cc(NC(=O)COC(=O)c2ccccc2NCCO)no1 ?
NR3A LBD binder: inactive; ADAM17 inh: inactive; ADAM10 inh: inactive; KLK7 zymogen act: 34; FAS-TE inh: inactive; KLK7 act conf: 27; EDANS interfere: 24

What do the screens show for `Fc1ccc(Cn2ccc3ccc(-c4ccc5ccn(Cc6ccc(F)cc6)c5c4)cc32)cc1`?
ADAM17 inh: inactive; ADAM10 inh: inactive; KLK7 zymogen act: inactive

How did CC(C)Oc1cccc(-c2n[nH]c(=S)n2N=Cc2cccc([N+](=O)[O-])c2)c1 do in these assays?
ADAM17 inh: inactive; ADAM10 inh: inactive; KLK7 zymogen act: inactive

How did Cc1ccc2nc3c(cc(C(=O)NCCCn4ccnc4)n3C)c(=O)n2c1 do in these assays?
NR3A LBD binder: inactive; ADAM17 inh: inactive; ADAM10 inh: inactive; KLK7 zymogen act: 66.7; FAS-TE inh: inactive; KLK7 act conf: 62.2; EDANS interfere: 79.4

How did O=C(CO/N=C/c1cccc([N+](=O)[O-])c1)NC1CCCCC1 do in these assays?
NR3A LBD binder: inactive; ADAM17 inh: inactive; ADAM10 inh: inactive; KLK7 zymogen act: inactive; FAS-TE inh: inactive

Results for COCCOC(=O)C1=C(C)NC(SCC(=O)NC(C)(C)C)=C(C#N)C1c1ccco1 (stereo unspecified) ?
NR3A LBD binder: inactive; ADAM17 inh: inactive; ADAM10 inh: inactive; KLK7 zymogen act: inactive; FAS-TE inh: inactive

How did Cc1ccc2nc(-c3ccc(SCC(=O)Nc4nnc(C)s4)nc3)[nH]c2c1 do in these assays?
NR3A LBD binder: 24; ADAM17 inh: inactive; ADAM10 inh: inactive; KLK7 zymogen act: 14; FAS-TE inh: inactive; KLK7 act conf: inactive; EDANS interfere: 6.0

How did Nc1ccc(-c2nc3cc(N)ccc3s2)cc1 do in these assays?
NR3A LBD binder: inactive; ADAM17 inh: inactive; ADAM10 inh: inactive; KLK7 zymogen act: 51.8; FAS-TE inh: inactive; KLK7 act conf: 16.4; EDANS interfere: 66.7

What do the screens show for `O=C(c1ccc([N+](=O)[O-])cc1)N1CCN=C1SCc1ccccc1`?
NR3A LBD binder: inactive; ADAM17 inh: inactive; ADAM10 inh: inactive; KLK7 zymogen act: inactive; FAS-TE inh: inactive

How did COc1ccc(COc2cc(-c3cccc(OC)c3)nc3ccc(N)cc23)cc1 do in these assays?
NR3A LBD binder: inactive; ADAM17 inh: inactive; ADAM10 inh: inactive; KLK7 zymogen act: 59; FAS-TE inh: inactive; KLK7 act conf: inactive; EDANS interfere: inactive

What do the screens show for `CCCNC(=O)COC(=O)c1cc2c(=O)n3ccccc3nc2s1`?
NR3A LBD binder: inactive; ADAM17 inh: inactive; ADAM10 inh: inactive; KLK7 zymogen act: 20.4; FAS-TE inh: inactive; KLK7 act conf: 73.2; EDANS interfere: 85.9

How did Cc1cn(-c2cc(NC(=O)c3ccc(C)c(Nc4nccc(-c5cccnc5)n4)c3)cc(C(F)(F)F)c2)cn1 do in these assays?
ADAM17 inh: inactive; ADAM10 inh: inactive; KLK7 zymogen act: inactive

What do the screens show for `c1cc(-c2ccc(N3CCOCC3)cc2)n2ccnc2c1`?
ADAM17 inh: inactive; ADAM10 inh: inactive; KLK7 zymogen act: 78.8; FAS-TE inh: inactive; KLK7 act conf: 47.2; EDANS interfere: 59.1

Results for Cc1ccc(C(=O)/C=C/Nc2ccc(S(=O)(=O)Nc3cc(C)nc(C)n3)cc2)cc1 ?
NR3A LBD binder: inactive; ADAM17 inh: inactive; ADAM10 inh: inactive; KLK7 zymogen act: 30; FAS-TE inh: inactive; KLK7 act conf: 148; EDANS interfere: 119

What do the screens show for `C[C@H](O)[C@@H]1CN2CCc3c([nH]c4c(-c5ccc6c(c5)OCO6)cccc34)[C@@H]2C[C@@H]1N(C)C(=S)NCCc1ccccc1`?
ADAM17 inh: inactive; ADAM10 inh: inactive; KLK7 zymogen act: inactive

Results for Cn1c(=O)cc(OCCCC(=O)Nc2cc(-c3cn[nH]c3)ccn2)c2ccccc21 ?
ADAM17 inh: inactive; ADAM10 inh: inactive

How did CCCCOCCCNC(=O)C[C@H]1C[C@@]2(C(=O)OC)C(=C[C@H](C(C)C)O[C@@H]2C2CC2)N(CCc2ccc(OC)c(OC)c2)C1=O do in these assays?
ADAM17 inh: inactive; ADAM10 inh: inactive; KLK7 zymogen act: inactive

What do the screens show for `COc1cc(-c2nc3n(n2)C(c2ccc(F)cc2)C2=C(CCCC2=O)N3)cc(OC)c1OC` (stereo unspecified)?
NR3A LBD binder: inactive; ADAM17 inh: inactive; ADAM10 inh: inactive; KLK7 zymogen act: inactive; FAS-TE inh: inactive

What do the screens show for `O=C(Nc1ccc2nc(-c3ccccn3)c(-c3ccccn3)nc2c1)N1CCOCC1`?
NR3A LBD binder: inactive; ADAM17 inh: inactive; ADAM10 inh: inactive; KLK7 zymogen act: 36; FAS-TE inh: inactive; KLK7 act conf: 70; EDANS interfere: 66

What do the screens show for `O[C@H](COc1cccc(C(F)(F)F)c1)CN1CCC(C(O)(c2ccccc2)c2ccccc2)CC1`?
ADAM17 inh: inactive; ADAM10 inh: inactive; KLK7 zymogen act: inactive

Results for CCCCNC(=O)C[C@H]1C[C@@]2(C(=O)OC)C(=C[C@H](C(C)C)O[C@@H]2C2CC2)N(Cc2ccco2)C1=O ?
ADAM17 inh: inactive; ADAM10 inh: inactive; KLK7 zymogen act: inactive

How did CCCc1c(C(=O)N/N=C/c2ccc(-c3ccccc3)cc2)nnn1-c1nonc1N do in these assays?
ADAM17 inh: inactive; ADAM10 inh: inactive; KLK7 zymogen act: inactive; FAS-TE inh: inactive

Results for COc1ccc(S[C@]2(C(=O)N(C)C)CC(=O)N(C(=O)/C=C/c3ccccc3)[C@@H]2c2ccc(OC)cc2)cc1 ?
ADAM17 inh: inactive; ADAM10 inh: inactive; KLK7 zymogen act: inactive

What do the screens show for `CC(C)N(C(=O)[C@H]1C[C@H](CC(=O)NCCCn2ccnc2)C(=O)N2CCc3c([nH]c4cc(-c5ccco5)ccc34)[C@]12C)C(C)C`?
NR3A LBD binder: inactive; ADAM17 inh: inactive; ADAM10 inh: inactive; KLK7 zymogen act: inactive; FAS-TE inh: inactive

Results for CCOC(=O)c1ccccc1NC1CC(=O)N(c2ccccc2C)C1=O (stereo unspecified) ?
NR3A LBD binder: inactive; ADAM17 inh: inactive; ADAM10 inh: inactive; KLK7 zymogen act: 193; FAS-TE inh: inactive; KLK7 act conf: 169; EDANS interfere: 161

How did Cc1cc(=O)oc2c3c4c(cc12)OCCN4CCC3 do in these assays?
NR3A LBD binder: inactive; ADAM17 inh: inactive; ADAM10 inh: inactive; KLK7 zymogen act: 70; FAS-TE inh: inactive; KLK7 act conf: 67; EDANS interfere: 64

Results for O=C1CC(O)(C(F)F)Oc2ccc3ccccc3c21 (stereo unspecified) ?
NR3A LBD binder: inactive; ADAM17 inh: inactive; ADAM10 inh: inactive; KLK7 zymogen act: 46.9; FAS-TE inh: inactive; KLK7 act conf: inactive; EDANS interfere: inactive

Results for Cc1cccc(CN2CCc3c([nH]c4ccccc34)C2C(C)(C)C)n1 (stereo unspecified) ?
NR3A LBD binder: inactive; ADAM17 inh: inactive; ADAM10 inh: inactive; KLK7 zymogen act: 13; FAS-TE inh: inactive; KLK7 act conf: inactive; EDANS interfere: 12

Results for N#C/C(=C/c1ccc(N2CCCCC2)o1)c1cccc(F)c1 ?
NR3A LBD binder: inactive; ADAM17 inh: inactive; ADAM10 inh: inactive; KLK7 zymogen act: inactive; FAS-TE inh: inactive
